The list is not random: actives were taken first. Their share in the collection is about 3.4%.
ERb SRC1 inh: inhibitors of ERβ-SRC1 coactivator interaction, primary screen, biochemical, TR-FRET, ERβ LBD, SRC-1 peptide; TR-FRET ER-beta LBD / SRC1-Cy5 peptide binding; receptor agonist-loaded with 1 µM estradiol; inhibition, % at 25.6 µM; hit rate 1.3% among 86,000; AID 633, 2007;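 active means compounds whose percent inhibition of the receptor-coactivator binding signal exceeds about 50% in the single-dose screen, limit read from the data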;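 further: 0% = receptor plus peptide wells without compound and 100% = peptide-only wells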
Target sequence (Q92731 whole entry, looked up, the tested form may be a part): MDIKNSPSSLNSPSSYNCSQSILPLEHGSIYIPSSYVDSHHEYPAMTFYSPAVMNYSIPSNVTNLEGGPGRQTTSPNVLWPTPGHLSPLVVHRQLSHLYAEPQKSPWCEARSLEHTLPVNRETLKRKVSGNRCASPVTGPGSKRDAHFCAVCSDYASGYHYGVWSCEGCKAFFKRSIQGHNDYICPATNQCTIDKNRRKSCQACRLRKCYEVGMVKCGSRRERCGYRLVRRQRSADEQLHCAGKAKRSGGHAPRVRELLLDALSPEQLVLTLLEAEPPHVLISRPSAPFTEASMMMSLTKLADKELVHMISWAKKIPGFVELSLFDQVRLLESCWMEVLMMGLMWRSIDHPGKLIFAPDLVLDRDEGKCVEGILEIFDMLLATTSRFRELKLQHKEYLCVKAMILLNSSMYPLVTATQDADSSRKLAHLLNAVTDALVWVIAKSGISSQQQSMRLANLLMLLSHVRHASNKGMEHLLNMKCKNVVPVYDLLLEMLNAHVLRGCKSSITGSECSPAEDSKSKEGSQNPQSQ
ERa SRC1 pot: enhancers of ERα–SRC-1 coactivator binding, primary screen, biochemical, TR-FRET, ERα LBD, low estradiol; coactivator binding (% of control), % at 25.6 µM; Estrogen receptor (Homo sapiens), P03372; TR-FRET ERalpha-LBD/SRC-Cy5 coactivator binding, 2 h; 100 = basal binding, no effect; hit rate 1.3% among 86,000; AID 639, 2007; in the data active means activity above about 200%;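 further: binding measured in presence of low estradiol as agonist stimulus; 0% = peptide alone without receptor and 100% = receptor with peptide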
LYP inh 2: PTPN22 phosphatase inhibitors, primary screen, biochemical, DiFMUP fluorescence, 2 µM; recombinant LYP catalytic domain; inhibition, % at 2 µM; hit rate 0.21% among 96,000; AID 640, 2007;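 active means inhibition at 2 µM at or above a set limit, the screen mean plus 3 SD, cut at about 24% in these data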;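 further: 0% = DMSO with enzyme and 100% = enzyme fully blocked by orthovanadate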
ERa coact inh: ERα–SRC-1 coactivator interaction inhibitors, primary screen, biochemical, TR-FRET, ERα LBD, estradiol-bound | inhibition, % at 25.6 µM | Estrogen receptor (Homo sapiens), P03372 | TR-FRET ER-alpha LBD / SRC-1 peptide | hit rate 1.7% among 86,000; in the data active means inhibition above about 50%;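 further: 0% = receptor plus peptide control and 100% = peptide only without receptor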
PTPN22 act: LYP phosphatase activators, primary screen, biochemical, DiFMUP fluorescence, 2 µM; Tyrosine-protein phosphatase non-receptor type 22 (Homo sapiens), Q9Y2R2; recombinant LYP; 0 = plate median, 100 = signal doubled; activation, % at 2 µM; hit rate 0.11% among 96,000; AID 697, 2007;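 active means activation at 2 µM above a set limit, the mean plus 5 SD, cut at about 37% in these data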
FAK blocker: FAK kinase inhibitors, primary screen, biochemical. AID 727, 2007. Focal adhesion kinase 1 (Homo sapiens), Q05397. biochemical FAK kinase activity assay. inhibition, %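 (tested at 7 µM)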. hit rate 0.84% among 97,000; in the data active means inhibition above about 19%;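 further: 0% = DMSO and 100% = reference compound high control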
* = called active by the depositor; . = no result shown; [ ] = another dose, or the depositor's remark.

SMILES | ERb SRC1 inh | ERa SRC1 pot | LYP inh 2 | ERa coact inh | PTPN22 act | FAK blocker
COc1ccccc1NC(=O)C1=C(C)NC(SCC(=O)c2ccccc2)=C(C#N)C1c1ccco1 (configuration not stated) | 4 | 278*[fluorescence artefact?] | 10 | -8 | -13 | -3
C=CCn1c(COc2ccccc2F)nnc1SCC(=O)NC(=O)NCc1ccco1 | 54* | 98 | . | 67*[fluorescence artefact?] | . | .
CCOc1ccc2nc(SCC(=O)NC(=O)NCc3ccco3)[nH]c2c1 | 56*[fluorescence artefact?] | 74 | 9 | 38 | -6 | 9
CCNC(=S)NNC(=O)c1cccn(Cc2ccc(Cl)cc2)c1=O | . | . | 42* | . | -41 | 0
COc1ccc2cc(CN(Cc3ccco3)C(c3nnnn3C3CCCCC3)C(C)C)c(=O)[nH]c2c1 (configuration not stated) | 6 | 147 | 26* | 10 | -23 | -3
CCOC(=O)c1c(C)[nH]c(O)c1C=Nc1ccc(Cl)cc1 | . | . | 15 | . | -12 | 14
CCn1cc(C(=O)N2CCN(c3cccc(Cl)c3)CC2)c2cc(OC)c(OC)cc2c1=O | -2 | 112 | -2 | 0 | 1 | -2
Cc1cc2nnn(-c3nnc(-c4ccccc4)c4ccccc34)c2cc1C | . | . | 0 | . | 5 | -5
Cc1ccc2c(c1)NC(=O)c1cccnc1N2 | . | . | 5 | . | 0 | 12
COC(=O)CCC/C=C1/SCC(NC(=O)c2ccccc2)C1O (configuration not stated) | 3 | 213* | 5 | 17 | -6 | -1
Cc1ccc2oc(=O)c3cc(C(=O)N4CCN(C(=O)c5ccco5)CC4)sc3c2c1 | -21 | 97 | . | 3 | . | .
COc1ccc(C(=O)Cn2nnc(-c3cccs3)n2)cc1 | 78*[fluorescence artefact?] | 93 | 7 | 1 | -1 | -3
CCc1cccc(C)c1NC(=O)C(c1ccccc1)N1CCC1=O (configuration not stated) | . | . | -2 | . | 7 | -4
Cc1ccc2[nH]c(=O)c(-c3nc4cc(C)ccn4c3NCc3ccco3)cc2c1 | 39 | 151 | . | 73*[fluorescence artefact?] | . | .
O=c1[nH]c2cc3c(cc2cc1C(c1nnnn1Cc1ccccc1)N1CCCc2ccccc21)OCO3 (configuration not stated) | 30 | 151 | 4 | 56*[fluorescence artefact?] | -7 | 0
Oc1ccc(C2Nc3cccc4cccc(c34)N2)c(O)c1 | 36 | 30 | -1 | 28 | 4 | 8
CC(C)C(=O)Nc1ccc(N2CCCC2)cc1 | 40 | 60 | -3 | 25 | 3 | 5
CCOn1c(=O)c(C)[n+]([O-])c2ccccc21 | -3 | 118 | -10 | 0 | 10 | 0
CCCCC(CC)Cn1c(N)c(C#N)c2nc3ccccc3nc21 (configuration not stated) | . | . | 6 | . | -5 | -3
O=C(Nc1ccc(-c2nc3ccccc3o2)cc1)c1cccnc1 | -6 | 101 | 1 | -3 | 0 | -2
O=C(Nc1ccccn1)C(=O)N1CCCCC1 | -2 | 95 | 3 | -1 | -5 | -2
COc1ccc(N2CCCn3c2nc2c3c(=O)n(CCc3ccccc3)c(=O)n2C)cc1 | 1 | 105 | . | 3 | . | .
CCC(=O)Nc1sc2c(c1C#N)CC(C)(CC)OC2 (configuration not stated) | 5 | 89 | 0 | 0 | 2 | -5
CCCCc1ccc(NC(=O)OC)cc1 | 19 | 531*[fluorescence artefact?] | . | -11 | . | .
Cc1ccc(C(C(=O)NC2CCCCC2)N2CCN(C(=O)c3ccco3)CC2)cc1 (configuration not stated) | -5 | 100 | -1 | -2 | 3 | 0
SMILES | ERb SRC1 inh | ERa SRC1 pot | LYP inh 2 | ERa coact inh | PTPN22 act | FAK blocker
O=C(Nc1nc(-c2ccccn2)cs1)c1ccc(Br)s1 | -11 | 473* | 13 | -12 | -11 | -1
COc1ccc(C2NC(=O)NC(C)=C2C(C)=O)cc1 (configuration not stated) | 27 | 109 | 2 | 24 | -3 | 1
Cc1cc(-c2nnc3sc(-c4ccc(Cl)cc4Cl)nn23)n[nH]1 | 25 | 360* | -3 | 23 | 1 | 10
CCOC(=O)c1c(C#N)c(SCC(=O)Nc2ccc(OC)cc2)nc2c1CN(CC)CC2 | -1 | 262* | 0 | -2 | -1 | 1
N#Cc1nc(-c2cccc(Cl)c2)oc1NCc1cccnc1 | 0 | 95 | -4 | -11 | 3 | 7
CCOc1ccc2cc(C#N)c(SCC(=O)N3CCC(C)CC3)nc2c1 | 26 | 337*[fluorescence artefact?] | 14 | 7 | -18 | -6
Cc1ccnc(NS(=O)(=O)c2ccc(NC(=O)Cc3cccs3)cc2)n1 | 62* | 49 | 2 | 67* | -4 | 4
COc1ccc(NC(=O)CSc2nnc(C3CC3)n2-c2ccccc2)cc1 | -9 | 110 | 1 | 2 | -1 | -11
COCCCn1c(SCC(=O)Nc2ccc(NC(=O)c3ccco3)c(OC)c2)nc2ccccc2c1=O | 46 | 213*[fluorescence artefact?] | 4 | 44 | -6 | 6
Cc1ccccc1CSCC(=O)NC(=O)NCc1ccco1 | 40 | 82 | . | 55* | . | .
CCC(C)NS(=O)(=O)c1ccc(OC)c(Cl)c1Cl (configuration not stated) | . | . | 0 | . | 0 | -1
Cc1cc(SCC(=O)c2ccc3c(c2)OCO3)nc2ccccc12 | 4 | 441*[fluorescence artefact?] | -2 | 16 | 4 | 1
CC(NC(=O)Nc1ccc(F)cc1F)c1ccncc1 (configuration not stated) | 26 | 86 | -6 | 23 | 6 | 0
CCCCNS(=O)(=O)c1ccc2nc(SCC(=O)c3ccc(C#N)cc3)[nH]c2c1 | 7 | 279* | . | 7 | . | .
Cc1cccc(-n2c(SCc3cc(=O)n4ccsc4n3)nc3ccccc32)c1 | 22 | 53 | 16 | 60* | -12 | 10
COc1cccc(-c2cc(C(F)(F)F)c3c(N)c(C#N)sc3n2)c1 | . | . | 3 | . | 0 | 2
Cc1cc(C)nc(-n2nc(C)cc2NC(=O)CNCc2ccccc2)n1 | 91*[fluorescence artefact?] | 91 | 2 | -9 | -2 | 2
COC(=O)/C(=C\Nc1ccc(Cl)cc1Cl)NC(=O)c1ccccc1 | 1 | 100 | 4 | 4 | -6 | 0
Cc1c(C(=O)Nc2ccc(-n3cnnn3)cc2)oc2ccccc12 | 65*[fluorescence artefact?] | 199 | 0 | 76*[fluorescence artefact?] | -2 | 2
CCC(=O)Nc1ccc(C(=O)Cn2nc(C(=O)O)c3ccccc3c2=O)cc1 | 61* | 51 | . | 77*[fluorescence artefact?] | . | .

Screening results from PubChem BioAssay.
